Among the data in PubChem BioAssay AID2284090 (EPA ToxCast) are AC50 values, retold here.

Calls of active or inactive are those of the source. The calls were made as follows: active = hit-call score of the fitted dose curve at least 0.9, where 1 is the maximum; inactive = score below 0.9.

Chain of Cytochrome P450 2C19 (Homo sapiens) (P33261 whole entry, looked up): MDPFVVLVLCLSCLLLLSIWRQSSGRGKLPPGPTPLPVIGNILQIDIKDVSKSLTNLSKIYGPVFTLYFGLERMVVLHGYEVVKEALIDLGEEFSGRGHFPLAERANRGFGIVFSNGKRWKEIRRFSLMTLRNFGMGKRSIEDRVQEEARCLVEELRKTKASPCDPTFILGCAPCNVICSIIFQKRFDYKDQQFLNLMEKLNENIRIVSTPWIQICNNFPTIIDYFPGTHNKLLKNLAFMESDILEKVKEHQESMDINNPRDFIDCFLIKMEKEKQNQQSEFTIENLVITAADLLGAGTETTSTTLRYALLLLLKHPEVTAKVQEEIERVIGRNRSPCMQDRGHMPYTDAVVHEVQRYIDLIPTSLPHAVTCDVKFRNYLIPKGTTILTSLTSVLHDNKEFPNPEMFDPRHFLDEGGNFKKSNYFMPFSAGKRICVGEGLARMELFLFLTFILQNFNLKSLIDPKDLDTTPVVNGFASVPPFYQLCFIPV

The assay addresses Cytochrome P450 2C19 (Homo sapiens) (UniProt P33261). Kind of assay: ERF_FR_ADME_hCYP2C19_Omeprazole: Eurofins (ERF) CYP450-related Enzyme Activity (ADME) Assay for CYP2C19, Omeprazole Substrate. On the procedure:
ERF_FR_ADME_hCYP2C19_Omeprazole is a biochemical, single-readout assay that uses extracted gene-proteins in a cell-free assay. Measurements were taken 0.16 hour after chemical dosing in a 96-well plate. See CYP2C19 inhibition (HLM, omeprazole substrate).ERF_FR_ADME_hCYP2C19_Omeprazole is an assay component calculated from the ERF_FR_ADME_hCYP2C19_Omeprazole assay. It is designed to measure enzyme activity using a type of enzyme reporter as detected by peak area response of 5-hydroxyomeprazole with HPLC-MS/MS technology.Data from the assay component ERF_FR_ADME_hCYP2C19_Omeprazole was analyzed at the assay endpoint, ERF_FR_ADME_hCYP2C19_Omeprazole, in the positive analysis fitting direction relative to acetonitrile as the negative control and baseline of activity. Using a type of enzyme reporter, loss-of-signal activity can be used to understand changes in enzymatic activity as they relate to gene CYP2C19. To generalize the intended target to other relatable targets, this assay endpoint is annotated to the cyp intended target family, where the subfamily is steroidogenesis-related.
Assay is performed using 0.5uM omeprazole, cells are pre-incubated for 5 minutes, and then 10 minutes incubation with NADPH at 37C. Test Sample Requirements: Minimum for 1) Screen: 100 ul of 10 mM stock -OR- 1 to 2 mg (pre-weighed). 2) Dose Response: 250 ul of 10 mM stock -OR- 1.5 to 2 mg (pre-weighed).
A word on the AC50: it is the midpoint of the concentration-response curve, whichever way the signal moves. For the molecule `O=C(/C=C/c1ccc(O)cc1)CC(=O)/C=C/c1ccc(O)cc1`, the AC50 is 1740 nM (active).
